These results are taken from PubChem BioAssay (NCATS).

SMILES strings stand for the structures. Results filed as inconclusive are left out. Where a call stands in place of a potency, no number is given. Active and inactive are the calls of the source. Calls follow the shape of the dose curve; as a rule, active = well fitted inhibition curve with a large enough effect; inconclusive = small, poorly fitted or top-dose-only effect; inactive = flat fitted curve, though single readings scatter.
Potency is read from the fitted curve at half-maximal effect.

The first test relates to CP286. Put plainly: qHTS profiling for inhibitors of Plasmodium falciparum proliferation (AID 504749). Also: nearly all actives have a fitted effect of over 60% in size. The note with it: P. falciparum in erythrocytes, SYBR Green DNA, 72 h; series mostly up to 28.7 µM. The essentials: (§1)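 P. falciparum-infected erythrocytes (0.3% parasitemia, 2.5% hematocrit final) were exposed to compounds for 72 h at 37 C in 5% CO2, then lysed with SYBR Green buffer overnight at room temperature; parasite DNA fluorescence was normalized to artemisinin and DMSO controls.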
Regarding `OC(O)C(Cl)(Cl)Cl`, the Potency result is “inactive”.

`C[N+](C)(C)CCOC(=O)C(O)(c1ccccc1)c1ccccc1`: the Potency result was “inactive”.

`C[C@]12C=CC(=O)C=C1CC[C@@H]1[C@@H]2CC[C@@]2(C)[C@H]1CC[C@]2(C)O`: the Potency result was “inactive”.

Take `O=C1NCN(c2ccccc2)C12CCN(CCCOc1ccc(F)cc1)CC2`: the Potency is 12.6 µM (active).

For the next test, the system named is CP291. The description is as above. The note with it: P. falciparum in erythrocytes, SYBR Green DNA, 72 h; series mostly up to 28.7 µM. The method, boiled down: as §1
With `O=C(CCCN1CCC(n2c(=O)[nH]c3ccccc32)CC1)c1ccc(F)cc1`, the Potency is 6.42 µM (active).

With `CC[C@]1(O)CC[C@H]2[C@@H]3CCC4=CCCC[C@@H]4[C@H]3CC[C@@]21C`, the Potency result is “inactive”.

With `Cc1c(Cl)c(=O)oc2cc(OP(=O)(OCCCl)OCCCl)ccc12`, the Potency was 7.57 µM (active).

For the compound `CN1C(=O)CN=C(c2ccccc2)c2cc([N+](=O)[O-])ccc21`, the Potency entry was “inactive”.

Regarding `CCCCCCCCC(=O)NCc1ccc(O)c(OC)c1`, the Potency result was “inactive”.

As for `c1cc2c(c(N3CCNCC3)c1)OCCO2`, the Potency entry was “inactive”.

In the case of `C=CCOC(Cn1ccnc1)c1ccc(Cl)cc1Cl` (configuration not stated), the Potency is 12 µM (active).

Take `COc1ccc(CN2CCNCC2)c(OC)c1OC`: the Potency is 5.1 µM (active).

With `Clc1ccc(CO/N=C(\Cn2ccnc2)c2ccc(Cl)cc2Cl)c(Cl)c1`, the Potency is 12 µM (active).

For the compound `C[C@]12Cc3nonc3C[C@@H]1CC[C@@H]1[C@@H]2CC[C@@]2(C)[C@H]1CC[C@]2(C)O`, the Potency result is “inactive”.

As to `ClC1=C(Cl)C2(Cl)C(CBr)CC1(Cl)C2(Cl)Cl` (configuration not stated), the Potency entry was “inactive”.

Regarding `CN1C[C@@H](NS(=O)(=O)N(C)C)C[C@@H]2c3cccc4c3c(cn4C)C[C@H]21`, the Potency entry is “inactive”.

As to `O=C(NC(=O)c1c(F)cccc1F)Nc1cc(Cl)c(OC(F)(F)C(F)C(F)(F)F)cc1Cl` (configuration not stated), the Potency entry is “inactive”.

Regarding `CNC(=O)Oc1cccc2ccccc12`, the Potency result is “inactive”.

Regarding `N#Cc1nn(-c2c(Cl)cc(C(F)(F)F)cc2Cl)c(N)c1S(=O)C(F)(F)F` (configuration not stated), the Potency is 6.75 µM (active).

`COC(=O)C1=CCCN(C)C1`: the Potency result was “inactive”.

Consider `COCC(=O)N(c1c(C)cccc1C)C(C)C(=O)OC` (configuration not stated), for which the Potency result was “inactive”.

As to `Oc1c(Br)cc(Br)cc1Br`, the Potency result is “inactive”.

With `CC(C)(O)C(Cl)(Cl)Cl`, the Potency was 15.1 µM (active).

As to `OC(O)C(Cl)(Cl)Cl`, the Potency entry is “inactive”.

Turning to `C[N+](C)(C)CCOC(=O)C(O)(c1ccccc1)c1ccccc1`, the Potency entry is “inactive”.

In the next test the test system is CP297. Described as above. Particulars: P. falciparum in erythrocytes, SYBR Green DNA, 72 h; series mostly up to 28.7 µM. The essentials:
as §1
Take `Oc1ccc2[nH]cc(CCCCN3CC=C(c4ccccc4)CC3)c2c1`: the Potency is 15.1 µM (active).

In the case of `CC[C@]1(O)CC[C@H]2[C@@H]3CCC4=CCCC[C@@H]4[C@H]3CC[C@@]21C`, the Potency entry was “inactive”.

`Cc1c(Cl)c(=O)oc2cc(OP(=O)(OCCCl)OCCCl)ccc12`: the Potency is 12 µM (active).

Turning to `CN1C(=O)CN=C(c2ccccc2)c2cc([N+](=O)[O-])ccc21`, the Potency entry was “inactive”.

Take `CCCCCCCCC(=O)NCc1ccc(O)c(OC)c1`: the Potency result is “inactive”.

With `C=CCOC(Cn1ccnc1)c1ccc(Cl)cc1Cl` (configuration not stated), the Potency is 6.75 µM (active).

On to `CC(Cc1ccccc1)NCc1ccccc1Cl` (configuration not stated), for which the Potency entry is “inactive”.

With `Clc1ccc(CO/N=C(\Cn2ccnc2)c2ccc(Cl)cc2Cl)c(Cl)c1`, the Potency was 4.78 µM (active).

`C[C@]12Cc3nonc3C[C@@H]1CC[C@@H]1[C@@H]2CC[C@@]2(C)[C@H]1CC[C@]2(C)O`: the Potency entry was “inactive”.

Consider `ClC1=C(Cl)C2(Cl)C(CBr)CC1(Cl)C2(Cl)Cl` (configuration not stated), for which the Potency entry was “inactive”.

`O=C(NC(=O)c1c(F)cccc1F)Nc1cc(Cl)c(OC(F)(F)C(F)C(F)(F)F)cc1Cl` (configuration not stated): the Potency entry was “inactive”.

Consider `N#Cc1nn(-c2c(Cl)cc(C(F)(F)F)cc2Cl)c(N)c1S(=O)C(F)(F)F` (configuration not stated), for which the Potency was 10.7 µM (active).

Regarding `COC(=O)C1=CCCN(C)C1`, the Potency result was “inactive”.

On to `COCC(=O)N(c1c(C)cccc1C)C(C)C(=O)OC` (configuration not stated), for which the Potency result was “inactive”.

With `C[N+](C)(C)CCOC(=O)C(O)(c1ccccc1)c1ccccc1`, the Potency result was “inactive”.

As for `C[C@]12C=CC(=O)C=C1CC[C@@H]1[C@@H]2CC[C@@]2(C)[C@H]1CC[C@]2(C)O`, the Potency is 19 µM (active).

For `O=C1NCN(c2ccccc2)C12CCN(CCCOc1ccc(F)cc1)CC2`, the Potency is 12 µM (active).
